Experimental data taken from PubChem BioAssay (NCI).
About 79,000 compounds went through this panel and 15% of them were active in at least one assay; those are over-represented in the sample as a whole. Active and inactive are the calls of the source. No stated cut-off is given here; in the data, active means growth inhibition above about 70%; inactive means the rest.

What was measured:
[1] = NCI Yeast Anticancer Drug Screen. Data for the rad52 strain (AID 147);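 further: 0% = growth of vehicle-treated control cultures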; conditions: S. cerevisiae rad52 mutant growth inhibition, hits give high values
Summary of the method: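 Yeast strain carrying a DNA damage repair alteration was exposed to test compounds. Growth inhibition was measured relative to vehicle-treated controls.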

[2] = NCI Yeast Anticancer Drug Screen. Data for the wt1 strain (AID 149);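 further: 0% = growth of vehicle-treated wt1 cultures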; conditions: S. cerevisiae wt1 strain (SPY 50644) growth inhibition, hits give high values
Summary of the method: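 Compounds are added to wt1 yeast cultures. Growth is then measured. Inhibition is expressed relative to vehicle-treated controls.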

[3] = NCI Yeast Anticancer Drug Screen. Data for the rad50EPP+ strain (AID 151);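 further: 0% = growth of vehicle-treated control cultures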; conditions: S. cerevisiae rad50 mutant strain, hits give high values
Summary of the method: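 Yeast strain carrying rad50 alteration (rad50EPP+) exposed to compounds; growth inhibition measured relative to vehicle-treated controls.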

[4] = NCI Yeast Anticancer Drug Screen. Data for the mgt1 strain (AID 153); conditions: S. cerevisiae mgt1 mutant growth inhibition, hits give high values
Summary of the method: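 Yeast mgt1 strain (DNA repair/cell-cycle alteration panel) exposed to compounds; growth inhibition measured relative to vehicle-treated controls.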

[5] = NCI Yeast Anticancer Drug Screen. Data for the rad50 strain (AID 155);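 further: 0% = growth of vehicle-only cultures of the same strain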; conditions: S. cerevisiae rad50 strain growth inhibition, hits give high values
Summary of the method: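 Inhibition values express reduced yeast growth in compound-treated cultures relative to vehicle-treated controls.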

[6] = NCI Yeast Anticancer Drug Screen. Data for the mec2-1 strain (AID 157); conditions: S. cerevisiae mec2-1 strain, hits give high values
Summary of the method: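 mec2-1 yeast strain, carrying an alteration in DNA damage repair or cell cycle control, was exposed to compounds; growth inhibition was measured relative to vehicle-treated controls.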

[7] = NCI Yeast Anticancer Drug Screen. Data for the rad14 strain (AID 159);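 further: 0% = growth of vehicle-treated control cultures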; conditions: S. cerevisiae rad14 strain growth inhibition, hits give high values
Summary of the method: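 A mutant yeast strain defective in DNA damage repair is treated with compound; inhibition of its growth is scored against untreated, vehicle-exposed cultures.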

[8] = NCI Yeast Anticancer Drug Screen. Data for the sgs1 mgt1 strain (AID 161);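 further: 0% = growth of cultures given vehicle only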; conditions: S. cerevisiae sgs1 mgt1 strain, hits give high values
Summary of the method: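 Yeast cells carrying a defined DNA-repair defect were exposed to test compounds. Growth inhibition was measured relative to vehicle-treated controls.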

[9] = NCI Yeast Anticancer Drug Screen. Data for the CLN2oe strain (AID 163);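 further: 0% = growth of vehicle-only control cultures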; conditions: S. cerevisiae CLN2oe strain, hits give high values
Summary of the method: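 Yeast cells carrying a defined cell-cycle control alteration were exposed to test compounds. Growth inhibition was scored against vehicle-treated control cultures.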

[10] = NCI Yeast Anticancer Drug Screen. Data for the cln2 rad14 strain (AID 165);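 further: 0% = growth equal to vehicle treated cultures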; conditions: S. cerevisiae cln2 rad14 strain, hits give high values
Summary of the method: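 Yeast carrying cln2 and rad14 alterations (cell cycle control and DNA damage repair) were exposed to compounds. Growth inhibition was measured against vehicle-treated controls.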

[11] = NCI Yeast Anticancer Drug Screen. Data for the bub3 strain (AID 167); conditions: S. cerevisiae bub3 mutant strain, hits give high values
Summary of the method: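 Steps: expose the mutant yeast strain to compound; grow alongside vehicle-treated cultures; measure growth; express inhibition against the vehicle cultures.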

[12] = NCI Yeast Anticancer Drug Screen. Data for the wt2 strain (AID 169);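 further: 0% = growth of vehicle-treated yeast cultures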; conditions: S. cerevisiae wt2 strain growth inhibition, hits give high values
Summary of the method: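 Yeast cells were exposed to test compounds, and growth inhibition was measured relative to vehicle-treated controls.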

[13] = NCI Yeast Anticancer Drug Screen. Data for the mlh1 strain (AID 171);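 further: 0% = growth of vehicle-treated control cultures of the same strain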; conditions: S. cerevisiae mlh1 strain growth inhibition, hits give high values
Summary of the method: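 Yeast carrying a defined genetic alteration in DNA damage repair or cell cycle control were exposed to test compounds. Growth inhibition was measured relative to vehicle-treated controls.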

[14] = NCI Yeast Anticancer Drug Screen. Data for the sgs1 strain (AID 173);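 further: 0% = growth of vehicle-only control cultures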; conditions: S. cerevisiae sgs1 mutant, hits give high values
Summary of the method: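 Yeast mutant strains carrying defined defects in DNA damage repair or cell cycle control were exposed to test compounds. Growth inhibition was scored against vehicle-treated controls.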

[15] = NCI Yeast Anticancer Drug Screen. Data for the mlh1 rad18 strain (AID 175); conditions: S. cerevisiae mlh1 rad18 strain growth inhibition, hits give high values
Summary of the method: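 Growth inhibition of the yeast strain was measured after compound exposure and expressed relative to vehicle-treated controls. The strain carries defined defects in DNA damage repair.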

[16] = NCI Yeast Anticancer Drug Screen. Data for the rad18 strain (AID 177); conditions: S. cerevisiae rad18 mutant growth inhibition, hits give high values
Summary of the method: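 Yeast carrying a defined DNA damage repair alteration were exposed to compounds. Growth inhibition was expressed relative to vehicle-treated controls.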

[17] = at 5.0 µM (retest, dose inferred, filed as 0.5)
[18] = at 50.0 µM (retest, dose inferred, filed as 5.0)

Measured: growth inhibition

O=c1c2ccccc2ncn1COCc1ccccc1
active: [8]; at 50.0 µM 89.5% | [10]; [18] 75% | [11]; [18] 88% | [11]; at 50.0 µM 74.3%
inactive: [1]; at 1.2 µM -4% | [1]; at 3.7 µM 3% | [1]; at 11.0 µM -22% | [1]; at 33.0 µM -16% | [1]; at 100.0 µM 2% | [2]; at 1.2 µM -2% | [2]; at 3.7 µM -19% | [2]; at 11.0 µM -11% | [2]; at 33.0 µM -13% | [2]; at 100.0 µM 8% | [3]; at 1.2 µM -31% | [3]; at 3.7 µM -30% | [3]; at 11.0 µM -28% | [3]; at 33.0 µM -21% | [3]; at 100.0 µM 8% | [4]; at 1.2 µM -17% | [4]; at 3.7 µM -14% | [4]; at 11.0 µM -11% | [4]; at 33.0 µM 1% | [4]; at 100.0 µM 21% | [5]; at 1.2 µM -10% | [5]; at 3.7 µM 2% | [5]; [17] 14% | [5]; at 11.0 µM 3% | [5]; at 33.0 µM 9% | [5]; [18] 19% | [5]; at 50.0 µM 1.9% | [5]; at 100.0 µM 23% | [6]; at 1.2 µM -12% | [6]; at 3.7 µM -15% | [6]; [17] 14% | [6]; at 11.0 µM -11% | [6]; at 33.0 µM 2% | [6]; [18] 15% | [6]; at 50.0 µM -6.6% | [6]; at 100.0 µM 26% | [7]; at 1.2 µM -13% | [7]; at 3.7 µM 0% | [7]; at 11.0 µM -15% | [7]; at 33.0 µM -6% | [7]; at 100.0 µM 5% | [8]; [17] 13% | [8]; [18] 69% | [9]; at 1.2 µM -26% | [9]; at 3.7 µM -15% | [9]; at 11.0 µM -12% | [9]; at 33.0 µM -20% | [9]; at 100.0 µM -9% | [10]; [17] 12% | [10]; at 50.0 µM 52.4% | [11]; at 1.2 µM -20% | [11]; at 3.7 µM -18% | [11]; [17] 7% | [11]; at 11.0 µM -7% | [11]; at 33.0 µM 29% | [11]; at 100.0 µM 58% | [12]; at 1.2 µM -16% | [12]; at 3.7 µM -3% | [12]; at 11.0 µM -7% | [12]; at 33.0 µM -3% | [12]; at 100.0 µM 15% | [13]; at 1.2 µM 0% | [13]; at 3.7 µM 12% | [13]; at 11.0 µM -4% | [13]; at 33.0 µM 6% | [13]; at 100.0 µM 27% | [14]; at 1.2 µM -49% | [14]; at 3.7 µM -34% | [14]; at 11.0 µM -37% | [14]; at 33.0 µM -21% | [14]; at 100.0 µM -7% | [15]; [17] 18% | [15]; [18] 30% | [15]; at 50.0 µM -22.1% | [16]; at 1.2 µM -3% | [16]; at 3.7 µM -5% | [16]; at 11.0 µM 3% | [16]; at 33.0 µM 9% | [16]; at 100.0 µM 26%

CC(=O)Nc1ccc2c(c1)C(=Nc1ccc(C(=O)O)cc1)c1ccccc1-2
active: [1]; at 100.0 µM 96% | [3]; at 100.0 µM 92% | [4]; at 100.0 µM 91% | [5]; at 50.0 µM 91% | [5]; at 100.0 µM 95% | [6]; at 100.0 µM 78% | [7]; at 100.0 µM 97% | [8]; at 50.0 µM 74% | [11]; at 50.0 µM 91.6%
inactive: [1]; at 1.2 µM -4% | [1]; at 3.7 µM -2% | [1]; at 11.0 µM 4% | [1]; at 33.0 µM 47% | [2]; at 1.2 µM 1% | [2]; at 3.7 µM 6% | [2]; at 11.0 µM 5% | [2]; at 33.0 µM 13% | [2]; at 100.0 µM 51% | [3]; at 1.2 µM 0% | [3]; at 3.7 µM 7% | [3]; at 11.0 µM 28% | [3]; at 33.0 µM 67% | [4]; at 1.2 µM -2% | [4]; at 3.7 µM -5% | [4]; at 11.0 µM -5% | [4]; at 33.0 µM 3% | [5]; at 1.2 µM -1% | [5]; at 3.7 µM 0% | [5]; [17] 6% | [5]; at 11.0 µM 9% | [5]; at 33.0 µM 47% | [5]; [18] 52% | [6]; at 1.2 µM 1% | [6]; at 3.7 µM 4% | [6]; [17] -3% | [6]; at 11.0 µM 9% | [6]; at 33.0 µM 22% | [6]; [18] 57% | [6]; at 50.0 µM 65.8% | [7]; at 1.2 µM -2% | [7]; at 3.7 µM 1% | [7]; at 11.0 µM 5% | [7]; at 33.0 µM 30% | [8]; [17] -15% | [8]; [18] 6% | [9]; at 1.2 µM 1% | [9]; at 3.7 µM -11% | [9]; at 11.0 µM 3% | [9]; at 33.0 µM 14% | [9]; at 100.0 µM 47% | [10]; [17] -8% | [10]; [18] 8% | [10]; at 50.0 µM 43.9% | [11]; at 1.2 µM -2% | [11]; at 3.7 µM -5% | [11]; [17] -7% | [11]; at 11.0 µM 0% | [11]; at 33.0 µM 11% | [11]; [18] 23% | [11]; at 100.0 µM 50%
